# Assay results published in ChEMBL document CHEMBL2218924, “A broad activity screen in support of a chemogenomic map for kinase signalling research and drug discovery” (Biochem J, 2013).
# Assays:
# [1] = target: Serine/threonine-protein kinase MRCK beta (Homo sapiens) (UniProt Q9Y5S2); details: at 1 µM
# [2] = target: Serine/threonine-protein kinase MRCK beta (Homo sapiens) (UniProt Q9Y5S2); details: at 10 µM
# [3] = target: Ribosomal protein S6 kinase alpha-5 (Homo sapiens) (UniProt O75582); details: at 1 µM
# [4] = target: Ribosomal protein S6 kinase alpha-5 (Homo sapiens) (UniProt O75582); details: at 10 µM
# [5] = target: Ribosomal protein S6 kinase alpha-4 (Homo sapiens) (UniProt O75676); details: at 1 µM
# [6] = target: Ribosomal protein S6 kinase alpha-4 (Homo sapiens) (UniProt O75676); details: at 10 µM
# [7] = target: SRSF protein kinase 3 (Homo sapiens) (UniProt Q9UPE1); details: at 1 µM
# [8] = target: SRSF protein kinase 3 (Homo sapiens) (UniProt Q9UPE1); details: at 10 µM
# [9] = target: T1, Serine/threonine-protein kinase 4 (Homo sapiens) (UniProt Q13043); details: at 1 µM
# T1 sequence (whole entry): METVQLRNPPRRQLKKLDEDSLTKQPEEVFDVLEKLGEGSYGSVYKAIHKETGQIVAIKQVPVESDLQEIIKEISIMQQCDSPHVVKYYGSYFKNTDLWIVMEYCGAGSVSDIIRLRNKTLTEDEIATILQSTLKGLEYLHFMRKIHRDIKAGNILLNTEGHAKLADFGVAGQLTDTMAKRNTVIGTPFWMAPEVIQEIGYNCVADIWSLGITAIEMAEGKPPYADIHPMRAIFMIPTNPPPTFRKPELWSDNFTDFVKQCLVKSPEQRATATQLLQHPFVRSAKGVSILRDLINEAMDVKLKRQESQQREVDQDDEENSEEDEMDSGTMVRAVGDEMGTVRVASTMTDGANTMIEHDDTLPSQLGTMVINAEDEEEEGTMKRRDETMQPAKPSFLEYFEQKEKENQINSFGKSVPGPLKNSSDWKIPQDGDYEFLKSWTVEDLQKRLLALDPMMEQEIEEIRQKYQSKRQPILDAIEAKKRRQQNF
# [10] = target: T1, Serine/threonine-protein kinase 4 (Homo sapiens); details: at 10 µM
# Chain of Ribosomal protein S6 kinase alpha-5 (Homo sapiens) (O75582 whole entry, looked up): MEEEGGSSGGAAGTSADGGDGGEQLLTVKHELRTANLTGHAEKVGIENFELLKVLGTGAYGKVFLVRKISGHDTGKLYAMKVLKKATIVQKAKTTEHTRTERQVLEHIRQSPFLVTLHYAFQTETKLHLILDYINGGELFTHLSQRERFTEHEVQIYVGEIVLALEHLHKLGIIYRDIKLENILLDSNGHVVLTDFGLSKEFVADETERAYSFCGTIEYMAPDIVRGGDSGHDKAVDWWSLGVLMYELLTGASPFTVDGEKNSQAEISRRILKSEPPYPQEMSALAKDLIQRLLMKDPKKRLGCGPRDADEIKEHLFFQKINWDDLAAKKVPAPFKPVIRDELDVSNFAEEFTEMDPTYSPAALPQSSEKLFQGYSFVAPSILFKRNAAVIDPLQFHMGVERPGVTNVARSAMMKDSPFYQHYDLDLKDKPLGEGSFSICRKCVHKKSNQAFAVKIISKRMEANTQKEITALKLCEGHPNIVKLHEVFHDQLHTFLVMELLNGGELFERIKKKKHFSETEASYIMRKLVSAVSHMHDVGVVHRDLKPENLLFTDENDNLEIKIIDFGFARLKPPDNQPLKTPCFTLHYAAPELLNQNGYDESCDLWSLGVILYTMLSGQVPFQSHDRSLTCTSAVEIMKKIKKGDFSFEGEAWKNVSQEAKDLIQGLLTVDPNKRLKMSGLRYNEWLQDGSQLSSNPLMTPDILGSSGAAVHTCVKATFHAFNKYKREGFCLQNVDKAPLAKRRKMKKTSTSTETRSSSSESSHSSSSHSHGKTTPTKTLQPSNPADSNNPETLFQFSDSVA
# Chain of SRSF protein kinase 3 (Homo sapiens) (Q9UPE1 whole entry): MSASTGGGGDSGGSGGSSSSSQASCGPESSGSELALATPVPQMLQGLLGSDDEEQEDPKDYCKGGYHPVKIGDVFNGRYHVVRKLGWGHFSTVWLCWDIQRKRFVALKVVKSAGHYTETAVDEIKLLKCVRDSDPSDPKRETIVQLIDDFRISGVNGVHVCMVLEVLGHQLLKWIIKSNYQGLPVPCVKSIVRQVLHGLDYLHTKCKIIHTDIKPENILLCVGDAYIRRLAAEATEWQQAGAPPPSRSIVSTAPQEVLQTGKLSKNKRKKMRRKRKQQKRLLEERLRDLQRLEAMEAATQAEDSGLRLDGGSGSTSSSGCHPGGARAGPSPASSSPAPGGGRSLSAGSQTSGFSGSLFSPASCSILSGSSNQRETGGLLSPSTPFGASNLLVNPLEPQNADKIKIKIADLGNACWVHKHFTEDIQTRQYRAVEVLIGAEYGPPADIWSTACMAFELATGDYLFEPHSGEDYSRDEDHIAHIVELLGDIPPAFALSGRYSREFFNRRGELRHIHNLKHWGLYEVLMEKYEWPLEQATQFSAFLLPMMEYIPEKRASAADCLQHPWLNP
# Chain of Serine/threonine-protein kinase MRCK beta (Homo sapiens) (Q9Y5S2 whole entry): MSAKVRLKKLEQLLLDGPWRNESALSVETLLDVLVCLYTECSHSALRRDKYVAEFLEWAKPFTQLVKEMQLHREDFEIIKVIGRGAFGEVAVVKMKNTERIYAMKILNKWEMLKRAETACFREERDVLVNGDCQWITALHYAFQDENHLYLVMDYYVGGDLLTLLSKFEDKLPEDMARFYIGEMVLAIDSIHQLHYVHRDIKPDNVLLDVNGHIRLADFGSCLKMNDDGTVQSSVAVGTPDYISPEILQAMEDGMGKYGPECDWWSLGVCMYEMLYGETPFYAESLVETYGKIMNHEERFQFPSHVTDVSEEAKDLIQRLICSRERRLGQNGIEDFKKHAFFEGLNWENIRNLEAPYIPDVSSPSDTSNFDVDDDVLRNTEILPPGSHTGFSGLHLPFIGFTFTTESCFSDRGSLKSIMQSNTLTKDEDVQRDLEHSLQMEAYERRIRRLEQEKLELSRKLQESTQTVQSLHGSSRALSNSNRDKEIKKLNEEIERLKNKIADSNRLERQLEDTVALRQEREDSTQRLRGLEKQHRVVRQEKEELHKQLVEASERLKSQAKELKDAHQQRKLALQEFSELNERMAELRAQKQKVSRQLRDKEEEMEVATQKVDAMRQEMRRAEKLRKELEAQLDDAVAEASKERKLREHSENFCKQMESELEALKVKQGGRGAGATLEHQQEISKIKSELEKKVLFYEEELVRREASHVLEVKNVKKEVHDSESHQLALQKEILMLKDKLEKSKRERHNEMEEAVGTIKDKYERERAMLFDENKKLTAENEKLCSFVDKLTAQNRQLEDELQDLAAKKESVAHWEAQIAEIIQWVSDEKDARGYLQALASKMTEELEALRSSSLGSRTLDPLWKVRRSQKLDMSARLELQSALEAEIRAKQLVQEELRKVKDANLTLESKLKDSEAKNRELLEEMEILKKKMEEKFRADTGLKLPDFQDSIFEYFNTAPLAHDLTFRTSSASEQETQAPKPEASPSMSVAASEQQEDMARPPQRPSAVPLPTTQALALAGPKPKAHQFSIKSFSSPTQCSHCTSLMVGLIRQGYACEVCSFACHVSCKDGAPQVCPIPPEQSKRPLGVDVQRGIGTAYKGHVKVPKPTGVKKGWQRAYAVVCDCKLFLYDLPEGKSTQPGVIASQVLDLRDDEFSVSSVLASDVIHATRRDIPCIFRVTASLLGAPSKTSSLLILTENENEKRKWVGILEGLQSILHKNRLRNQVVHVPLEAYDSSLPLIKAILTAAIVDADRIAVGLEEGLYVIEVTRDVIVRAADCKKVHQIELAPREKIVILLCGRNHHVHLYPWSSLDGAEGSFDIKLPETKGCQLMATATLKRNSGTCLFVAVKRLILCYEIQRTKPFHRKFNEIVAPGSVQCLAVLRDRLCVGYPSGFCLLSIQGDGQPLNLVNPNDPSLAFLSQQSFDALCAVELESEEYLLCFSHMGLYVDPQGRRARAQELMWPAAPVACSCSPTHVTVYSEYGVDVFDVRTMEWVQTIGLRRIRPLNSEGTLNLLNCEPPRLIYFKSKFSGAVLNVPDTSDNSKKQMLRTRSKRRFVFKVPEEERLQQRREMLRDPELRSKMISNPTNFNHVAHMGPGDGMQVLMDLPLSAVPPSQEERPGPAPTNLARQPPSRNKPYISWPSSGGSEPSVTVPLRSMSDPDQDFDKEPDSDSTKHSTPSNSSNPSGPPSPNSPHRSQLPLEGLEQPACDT
# Chain of Ribosomal protein S6 kinase alpha-4 (Homo sapiens) (O75676 whole entry, looked up): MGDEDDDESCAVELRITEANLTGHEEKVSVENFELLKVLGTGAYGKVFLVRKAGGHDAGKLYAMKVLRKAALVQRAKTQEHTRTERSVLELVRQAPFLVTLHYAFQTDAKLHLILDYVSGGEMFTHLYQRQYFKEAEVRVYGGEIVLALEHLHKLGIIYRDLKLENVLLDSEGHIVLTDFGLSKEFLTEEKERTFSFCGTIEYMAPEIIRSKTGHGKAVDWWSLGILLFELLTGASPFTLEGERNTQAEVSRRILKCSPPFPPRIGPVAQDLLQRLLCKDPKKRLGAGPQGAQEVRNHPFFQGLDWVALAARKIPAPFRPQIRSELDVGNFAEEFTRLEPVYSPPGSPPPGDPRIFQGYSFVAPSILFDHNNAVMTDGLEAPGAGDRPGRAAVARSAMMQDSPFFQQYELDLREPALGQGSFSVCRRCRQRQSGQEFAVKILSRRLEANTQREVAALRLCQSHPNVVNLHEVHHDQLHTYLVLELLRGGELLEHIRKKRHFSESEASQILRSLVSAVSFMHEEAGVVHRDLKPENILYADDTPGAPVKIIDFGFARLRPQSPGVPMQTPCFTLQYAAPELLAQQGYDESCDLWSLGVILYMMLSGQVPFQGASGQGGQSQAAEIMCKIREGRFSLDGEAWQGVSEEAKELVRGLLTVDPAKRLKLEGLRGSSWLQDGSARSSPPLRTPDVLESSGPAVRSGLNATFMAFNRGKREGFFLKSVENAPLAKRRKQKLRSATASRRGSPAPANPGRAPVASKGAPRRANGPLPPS
Compound,residual activity [1],residual activity [2],residual activity [3],residual activity [4],residual activity [5],residual activity [6],residual activity [7],residual activity [8],residual activity [9],residual activity [10]
CC(=O)O/N=C1\C(=C2\C(=O)Nc3cc(Br)ccc32)Nc2ccccc21,96%,91%,99%,85%,100%,74%,96%,102%,50%,23%
COc1cc2ncnc(Nc3ccc(NC(=O)c4ccccc4)cc3)c2cc1OC,,90%,,95%,106%,101%,,99%,,98%
Cc1cncc2cccc(S(=O)(=O)N3CCCN(C(=O)CN)C[C@H]3C)c12,89%,80%,126%,54%,66%,37%,,77%,87%,75%
Cc1ccc(NC2=CC(=O)c3sc(C)nc3C2=O)cc1,87%,86%,106%,113%,96%,90%,101%,103%,72%,111%
N#Cc1cnc2cnc(NCc3cccnc3)cc2c1Nc1ccc(F)c(Cl)c1,,,,,5%,2%,119%,99%,93%,91%
Cn1nc2c3c(cccc31)C(=O)c1ccccc1-2,92%,85%,99%,83%,93%,79%,98%,97%,72%,72%
CO[C@@H]1[C@H](N(C)C(=O)c2ccccc2)C[C@H]2O[C@]1(C)n1c3ccccc3c3c4c(c5c6ccccc6n2c5c31)C(=O)NC4,85%,68%,13%,8%,12%,8%,96%,77%,1%,2%
Nc1cccc(-c2cc3c(Oc4cccc(O)c4)ncnc3[nH]2)c1,95%,84%,98%,117%,90%,68%,,,73%,74%
Cc1nc(-c2ccccc2)c(-c2ccncc2)o1,105%,96%,99%,94%,103%,77%,112%,99%,,110%
COc1cccc(-c2cc(=O)c3ccccc3o2)c1N,102%,95%,104%,117%,94%,98%,109%,110%,86%,114%
CN(C)c1ccc(/C=C2\C(=O)Nc3ccccc32)cc1,106%,102%,116%,79%,87%,57%,103%,80%,95%,74%
CN(C)CCCn1cc(C2=C(c3c[nH]c4ccccc34)C(=O)NC2=O)c2ccccc21,,40%,24%,4%,18%,3%,113%,55%,40%,9%
O=C1NC(=O)/C(=C\c2ccc3nccnc3c2)S1,93%,53%,123%,90%,89%,68%,94%,69%,94%,101%
Cc1cc(Nc2nc(-c3ccccc3)nc3ccccc23)n[nH]1,96%,99%,72%,39%,59%,14%,46%,16%,48%,6%
Cc1cc2ncc(-c3ccccc3)nc2cc1C,92%,88%,134%,103%,92%,103%,,87%,,125%
O=C1Nc2ccc(Br)cc2/C1=C\c1cc2c([nH]1)CCCC2,98%,,111%,105%,,99%,101%,80%,60%,75%
O=C1Nc2ccccc2/C1=C1/Nc2ccccc2/C1=N\OCCC(O)CO (stereo not given),,,47%,10%,15%,2%,62%,42%,4%,-3%
COc1cc2ncnc(N3CCN(C(=O)Nc4ccc(Oc5ccccc5)cc4)CC3)c2cc1OC,83%,87%,113%,104%,93%,123%,109%,79%,85%,88%
c1ccc2c(-c3ccncc3)c[nH]c2c1,94%,60%,,,80%,54%,102%,80%,89%,97%
COc1ccc(CNc2nc(N(CCO)CCO)nc3c2ncn3C(C)C)cc1,88%,83%,92%,96%,88%,82%,105%,84%,74%,112%
COc1cc2ncc(-c3ccccc3)nc2cc1OC,98%,79%,,,83%,88%,134%,92%,,
CC(=O)c1ccc(N2CCOCC2)cc1O,100%,83%,133%,108%,92%,,,88%,85%,96%
N#CCCc1ccc2c(c1)-c1[nH]c3ccc([N+](=O)[O-])cc3c1CC(=O)N2,9%,6%,,,,79%,,,10%,6%
CC#CC(=O)Nc1cc2c(Nc3ccc(F)c(Cl)c3)ncnc2cn1,95%,79%,123%,102%,97%,105%,90%,74%,90%,84%
c1ccc(-c2n[nH]cc2-c2ccnc3ccccc23)nc1,96%,87%,,,89%,108%,109%,94%,,
O=C1Nc2cc(Br)ccc2/C1=C1/Nc2ccccc2/C1=N\O,83%,87%,72%,78%,60%,55%,93%,102%,8%,-1%
Nc1ccc2ncnc(NCCc3ccc(Oc4ccccc4)cc3)c2c1,103%,107%,109%,111%,92%,72%,111%,86%,89%,102%
c1ccc(-c2n[nH]c3c2oc2ccccc23)cc1,98%,115%,,74%,95%,70%,,,88%,58%
CCN(CC)C(=O)c1ccc(Nc2nc(OCC3CCCCC3)c3nc[nH]c3n2)cc1,,34%,100%,69%,64%,23%,66%,15%,36%,5%
Cn1cnc2cc3c(Nc4cccc(Br)c4)ncnc3cc21,88%,92%,107%,95%,102%,102%,101%,81%,97%,101%
